High-throughput results deposited in PubChem by The Scripps Research Institute Molecular Screening Center.
Compounds with a hit are over-represented: about 0.81% of the library has one in this group of screens.
NR2F2 inh: NR2F2 transcriptional activity inhibitors, primary screen, cell-based, luciferase reporter, HEK293T, luminescence; hit rate 0.7% among 370,000; HEK293T NGFI-A luciferase reporter; COUP transcription factor 2 (Homo sapiens), P24468; inhibition, % at 8.6 µM;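 active means inhibition above a per-plate cutoff, mean inhibition of test wells between control levels plus 3 SD, cut at about 38% in these data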;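 further: cells cotransfected with COUP-TFII expression vector driving the NGFI-A reporter; 0% = median of COUP-TF2 test wells and 100% = reporter-only cells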
NCOA3 inh: SRC3 coactivator transcriptional activity inhibitors, primary screen, cell-based, luminescence; Nuclear receptor coactivator 3 (Homo sapiens), Q9Y6Q9; HEK293 GAL4-SRC3 luciferase reporter; inhibition, % at 3.6 µM; hit rate 0.17% among 360,000; AID 588352, 2011;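 active means inhibition above a per-campaign cutoff, the mean of all compounds plus 3 SD, cut at about 60% in these data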;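 further: 0% = DMSO-treated cells and 100% = gossypol-treated cells at 36 µM; higher means less SRC3-driven luciferase light from the GAL4 reporter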
NCOA1 inh: SRC1 coactivator transcriptional activity inhibitors, primary screen, cell-based, luminescence; inhibition, % at 3.6 µM; Nuclear receptor coactivator 1 (Homo sapiens), Q15788; AID 588354, 2011; HEK293 GAL4-SRC1 luciferase reporter; hit rate 0.12% among 360,000;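 active means inhibition above the campaign mean plus 3 SD, with each screening campaign given its own cutoff, cut at about 60% in these data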;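 further: 0% = DMSO treated cells and 100% = gossypol at 36 µM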
NCOA2 inhibitor: inhibition of GAL4-SRC2 driven luciferase reporter, primary screen, SRC2 inhibitor project, cell-based, luminescence | HEK293 GAL4-SRC2 luciferase reporter | inhibition, % at 9 µM | hit rate 0.17% among 370,000;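 active means inhibition above the mean inhibition of all tested compounds plus 3 SD, set per campaign, cut at about 52% in these data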;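 further: 0% = DMSO treated cells and 100% = cells given Gossypol at 36 µM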
LRH-1 inv ag: LRH-1 (NR5A2) inverse agonists, primary screen, cell-based, luminescence, HEK293T, StAR-luciferase reporter. Nuclear receptor subfamily 5 group A member 2 (Homo sapiens), O00482. hit rate 0.13% among 360,000. inhibition, % at 3.6 µM. LRH-1 transfected, 24 h. AID 602396, 2012;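 active means inhibition above the mean inhibition of all tested compounds plus 3 SD, cut at about 73% in these data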;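 further: 0% = DMSO wells and 100% = reporter-only cells lacking LRH-1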
VP16 Luc counter: Gal4-VP16 luciferase reporter inhibitors, counter-screen for COUP-TFII antagonist project, cell-based, luminescence, HEK293; shares compounds with NR2F2 inh; inhibition, % at 8.5 µM; hit rate 25% among 2,500; AID 687007, 2013; in the data active means inhibition above about 13%
NR2F2 inh conf: NR2F2 transcriptional activity inhibitors, confirmation, cell-based, luciferase reporter, HEK293, triplicate; shares compounds with NR2F2 inh; HEK293 NGFI-A luciferase reporter, luminescence; inhibition, % at 8.5 µM; hit rate 45% among 2,500; AID 687008, 2013;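 active means mean inhibition over three repeats above a set limit taken from the earlier primary screen, cut at about 38% in these data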;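 further: 100% = cells given the luciferase reporter alone without the COUP-TF2 vector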
Starred values were filed as active, the others as inactive; x = no result given.

SMILES | NR2F2 inh | NCOA3 inh | NCOA1 inh | NCOA2 inhibitor | LRH-1 inv ag | VP16 Luc counter | NR2F2 inh conf
CC(C)(C)c1ccc(/C=N/Nc2ccc(C(=O)O)cc2)cc1 | 70.2* | 64.1* | 48.5 | 26.4 | 57.4 | -21.6 | 69.5*
COC(=O)c1c(O)c2c([nH]c1=O)CCCC2 | -2.1 | 8.7 | -16.4 | 7.2 | -6.1 | x | x
CSc1ccc(C(=O)C2CCCN(C(=O)CCn3cncn3)C2)cc1 (centres undefined) | 0.9 | 16.6 | 11.3 | 14.3 | -19.8 | x | x
Cc1cc(C)c(NC(=O)COc2ccc(-n3cnnn3)cc2)c(C)c1 | 11.4 | 2.8 | 7.3 | 4.1 | -23.1 | x | x
COc1ccccc1CNC(=O)C1CC(=O)N(C2CCCC2)C1 (centres undefined) | -8.5 | 14.5 | 2.0 | -9.1 | 0.1 | x | x
C=CCOc1c(Cl)cc(CNCCCN2CCOCC2)cc1OC | -0.1 | 5.4 | -29.9 | 0.1 | -2.7 | x | x
CCOC(=O)c1[nH]c(C)c(C(=O)NC2CCN(C(=O)OCC)CC2)c1C | 18.6 | 12.9 | -1.5 | 1.2 | -20.4 | x | x
Cc1cccc(N2CC(C(=O)Nc3ccc(S(=O)(=O)N4CCOCC4)cc3)CC2=O)c1C (centres undefined) | 6.5 | -3.0 | -5.1 | -12.5 | 8.7 | x | x
CCOc1ccc(C(C(=O)NCC2CCCO2)N(Cc2cccc(OC)c2)C(=O)c2snc(C(N)=O)c2N)cc1 (centres undefined) | 11.4 | -10.0 | -15.2 | 2.6 | 21.5 | x | x
COc1ccc(-n2c(C(C)n3nc(C)c([N+](=O)[O-])c3C)n[nH]c2=S)cc1 (centres undefined) | -2.4 | 12.4 | 13.3 | -1.8 | -4.3 | x | x
O=C(Nc1cccc(Cl)c1)c1ccc(F)c(S(=O)(=O)NCc2cccs2)c1 | 38.0* | 20.5 | 6.3 | 8.0 | 7.8 | -10.1 | 12.6
Cc1nn(Cc2ccc(C(=O)NC(C)(C)C)o2)c(C)c1Br | 48.0* | 2.9 | 16.7 | 37.0 | 10.3 | 0.8 | 33.5
O=C(/C=C/c1ccc([N+](=O)[O-])cc1)c1ccccc(=O)c1O | 42.8* | 36.8 | 0.8 | -32.6 | -0.3 | 10.1 | 59.3*
C[n+]1c2n(c3ccccc31)N=C(c1cc(C(C)(C)C)c(O)c(C(C)(C)C)c1)CS2 | 80.7* | 59.8 | 6.9 | 9.2 | 79.4* | 28.5* | 86.8*
O=C(CN1CCC(c2nc3ccccc3s2)CC1)N1CCCCC1 | -6.9 | 1.6 | -5.9 | 1.1 | -1.7 | x | x
O=C(c1cc(COc2cccc(C(F)(F)F)c2)on1)N1CCC(c2ccncc2)CC1 | 45.6* | 9.0 | -19.8 | 6.9 | -0.8 | -15.9 | 35.9
Cc1ccc(NS(=O)(=O)c2cccc(C(=O)NC3CCN(Cc4ccccc4)CC3)c2)c(C)c1 | 56.4* | -23.6 | -3.2 | 31.8 | 22.5 | 3.9 | 28.3
CCC(=O)c1cn(CC(=O)Nc2ccccc2)c2ccccc12 | -2.9 | -27.4 | -3.0 | 7.0 | -15.7 | x | x
C=CCN(c1ccccc1)S(=O)(=O)c1cccc(C(=O)NC2CCN(Cc3ccccc3)CC2)c1 | 58.3* | 21.1 | 15.3 | 2.6 | 18.8 | 2.7 | 43.6*
COc1ccc(-c2csc(C(C)(O)c3cccc(OC)c3)n2)cc1 (centres undefined) | 35.7 | 5.2 | -22.6 | 29.1 | 15.2 | x | x
Cc1cccc2cc(-c3ccccc3)c(-c3ccccc3)c[n+]12 | 63.8* | 41.0 | 41.6 | 20.1 | 53.3 | 1.5 | 44.0*
COc1ccc(CNC(=O)c2cc(S(=O)(=O)N3CCCCC3)ccc2Cl)cc1OC | 51.2* | 5.7 | 11.8 | 1.3 | 37.0 | 2.0 | 33.4
Cc1cccc(NC(=O)CN2CCN(C(=O)CNC(=O)c3ccc(-c4ccccc4)cc3)CC2)c1C | 55.1* | -2.9 | 16.0 | -1.9 | -7.8 | -7.6 | 16.0
COc1ccc(CNC(=O)c2cccc(S(=O)(=O)N3CCCCC3)c2)cc1OC | 64.3* | 5.9 | 24.6 | 13.4 | 29.0 | 3.2 | 44.6*
Cc1cccc(N2CC(C(=O)Nc3cccc(S(=O)(=O)N4CCCCC4)c3)CC2=O)c1C (centres undefined) | 47.0* | 25.2 | -3.2 | 19.9 | -6.2 | 2.9 | 14.3
SMILES | NR2F2 inh | NCOA3 inh | NCOA1 inh | NCOA2 inhibitor | LRH-1 inv ag | VP16 Luc counter | NR2F2 inh conf
O=C(CCCN1C(=O)/C(=C/c2ccccc2Cl)SC1=S)NNC(=O)c1cccnc1 | 54.4* | 17.7 | 18.4 | 79.5* | 20.3 | 2.6 | 16.1
CN=c1scc(-c2ccccc2F)n1/N=C/c1ccc(O)c(O)c1O | 20.8 | -32.0 | -80.8 | -6.1 | -51.8 | x | x
Cc1ccc(OCc2nnc(SCc3nc4ccccc4[nH]3)n2Cc2ccco2)cc1 | 41.6* | 7.6 | -2.5 | -3.5 | 6.2 | -2.6 | 16.7
Clc1ccc(-c2csc3ncnc(NCCN4CCOCC4)c23)cc1 | 31.1 | 34.6 | 30.3 | 33.0 | -11.8 | x | x
Cc1ccc(NC(=O)C2CCN(S(=O)(=O)c3ccc(N4CCCC4=O)cc3)CC2)cc1Cl | 66.1* | 5.5 | -1.4 | 37.8 | 23.8 | 2.0 | 45.8*
CC(C)Cn1c(N)c(C(=O)COC(=O)c2ccc(F)cc2)c(=O)n(C)c1=O | 10.2 | -3.9 | 3.2 | 12.5 | -2.3 | x | x
CCc1c(C)nc2ncnn2c1NCCc1ccc(Cl)cc1 | 46.8* | 32.6 | -6.6 | 33.4 | 26.9 | 0.8 | 18.3
COc1ccc(/C=C/C(=O)NC(=S)NNC(=O)[C@H]2C[C@@H]2c2ccccc2)cc1OC | -11.1 | -21.9 | 8.1 | 7.5 | -21.2 | x | x
CC(C)CNS(=O)(=O)c1ccc(CCC(=O)N2CCN(c3ccccc3)CC2)cc1 | 14.2 | 5.3 | 21.7 | 14.6 | 8.5 | x | x
C[C@@H]1C[C@H]2O[C@@H]2/C=C\C=C\C(=O)Cc2cc(O)cc(O)c2C(=O)O1 | 85.7* | x | x | 55.0* | x | 38.1* | 5.2
CCOC(=O)c1ccc(S(=O)(=O)NNC(=O)COc2ccc(C)cc2)cc1 | 11.7 | 1.6 | -4.8 | -12.1 | -3.2 | x | x
CSc1ccc(C(=O)C2CCCN(C(=O)CCc3c(C)nn(C)c3C)C2)cc1 (centres undefined) | 58.4* | 11.3 | 7.0 | 19.7 | 24.8 | -2.1 | 33.6
CC(=O)NC(c1ccc(C(C)C)cc1)c1ccc2cccnc2c1O (centres undefined) | -25.3 | 81.5* | 68.4* | 35.4 | 89.7* | x | x
O=C(c1cc(COc2cccc(C(F)(F)F)c2)on1)N1CCC(c2ccccc2)CC1 | -9.3 | 0.5 | -29.8 | -5.5 | -1.6 | x | x
CCn1c(SCC(=O)c2[nH]c(C)c(C(C)=O)c2C)nnc1-c1cccs1 | 52.4* | 20.0 | 17.8 | -7.9 | 18.1 | 3.1 | 13.4
